Experimental data reported in PubChem BioAssay (EPA / NIEHS).
Several values for one entry are separate records, joined by “and”; a condition that tells them apart may be missing. Equal values may be shown once. Inconclusive results are not listed. More than one record can exist for a structure, and the calls need not agree. Activity calls are given as the source filed them. The calls were made as follows, unless noted: active = hit-call score of the fitted dose curve at least 0.9, where 1 is the maximum; inactive = score below 0.9.

What was measured:
[1] = target: Nuclear respiratory factor 1 (Homo sapiens) (UniProt Q16656); assay: ATG_NRF1_CIS: Attagene CIS-FACTORIAL HepG2 Assay for human Nuclear Respiratory Factor 1 (NRF1) Orphan Gene (AID 2282987); conditions: HepG2 NRF1 cis-element reporter, Attagene multiplex; actives raise or lower the signal
Sequence of Nuclear respiratory factor 1 (Homo sapiens) (Q16656 whole entry, looked up): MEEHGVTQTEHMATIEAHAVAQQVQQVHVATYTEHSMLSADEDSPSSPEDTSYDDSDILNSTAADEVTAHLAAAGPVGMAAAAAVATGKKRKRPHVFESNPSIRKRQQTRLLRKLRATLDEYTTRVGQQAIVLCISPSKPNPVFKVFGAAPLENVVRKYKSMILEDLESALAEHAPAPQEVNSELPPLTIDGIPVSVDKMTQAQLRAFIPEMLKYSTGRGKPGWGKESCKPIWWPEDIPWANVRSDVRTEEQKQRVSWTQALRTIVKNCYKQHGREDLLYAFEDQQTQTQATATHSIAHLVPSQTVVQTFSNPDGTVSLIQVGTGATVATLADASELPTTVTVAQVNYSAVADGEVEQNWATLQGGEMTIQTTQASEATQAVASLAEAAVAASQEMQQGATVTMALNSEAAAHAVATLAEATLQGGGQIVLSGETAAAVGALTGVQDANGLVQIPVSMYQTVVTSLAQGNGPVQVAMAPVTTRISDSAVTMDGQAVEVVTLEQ
Method in brief: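 Measured: fluorescent reporter-specific RT-PCR products from transfected HepG2 cells, separated by capillary electrophoresis. Exposure lasted 24 h. Analysis used bidirectional curve fitting with DMSO as negative control.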

[2] = ATG_NFI_CIS: Attagene CIS-FACTORIAL HepG2 Assay for human Nuclear Factor I (NFI) (AID 2282989); conditions: HepG2 cis-regulatory reporter, NFI response element transcription; actives raise or lower the signal
Method in brief: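 After transient transfection of HepG2 with cis-promoter reporter constructs and 24 h dosing, RNA is reverse-transcribed, amplified, 6-FAM end-labelled and HpaI-digested before capillary analysis. Bidirectional curve fitting against DMSO.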

[3] = target: Myc proto-oncogene protein (Homo sapiens) (UniProt P01106); assay: ATG_Myc_CIS: Attagene CIS-FACTORIAL HepG2 Assay for human Myelocytomatosis (Myc) Proto-Oncogene Transcription Factor (AID 2282990); conditions: HepG2, Attagene cis-reporter transcription factor activity; actives raise or lower the signal
Sequence of Myc proto-oncogene protein (Homo sapiens) (P01106 whole entry, looked up): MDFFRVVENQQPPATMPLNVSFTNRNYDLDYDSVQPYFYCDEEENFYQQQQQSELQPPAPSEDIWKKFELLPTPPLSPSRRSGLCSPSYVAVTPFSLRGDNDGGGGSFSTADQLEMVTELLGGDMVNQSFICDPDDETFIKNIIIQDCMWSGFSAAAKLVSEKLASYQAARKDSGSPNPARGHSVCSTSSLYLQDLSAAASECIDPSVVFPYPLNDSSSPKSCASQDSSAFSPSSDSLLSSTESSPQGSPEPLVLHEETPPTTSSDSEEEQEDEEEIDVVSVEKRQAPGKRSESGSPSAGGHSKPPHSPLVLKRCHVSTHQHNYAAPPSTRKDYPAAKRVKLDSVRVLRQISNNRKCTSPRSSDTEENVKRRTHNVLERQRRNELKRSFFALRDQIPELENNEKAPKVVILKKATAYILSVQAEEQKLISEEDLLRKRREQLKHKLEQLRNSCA
Method in brief: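 Multiplexed cis-reporter transcription in HepG2 cells after 24 h chemical treatment. Reporter mRNA measured by RT-PCR and capillary electrophoresis fluorescence; activity fitted bidirectionally against DMSO control.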

[4] = ATG_NF_kB_CIS: Attagene CIS-FACTORIAL HepG2 Assay for human Nuclear Factor Kappa B (NF-kB) (AID 2282991); conditions: HepG2 Attagene cis-factorial NF-kB reporter mRNA; actives raise or lower the signal
Method in brief: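 Fluorescence of labelled RT-PCR products separated by capillary electrophoresis gives reporter mRNA levels from transfected HepG2 cells exposed 24 h; values are fitted in both directions relative to DMSO.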

[5] = ATG_NRF2_ARE_CIS: Attagene CIS-FACTORIAL HepG2 Assay for human Nuclear Factor Erythroid 2 Related Factor 2 (NFR2) response to Antioxidant Response Elements (ARE) (AID 2282992); conditions: HepG2 Attagene ARE/NRF2 reporter, transcription factor activity; actives raise or lower the signal
Method in brief: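 Transient MRTU transfection of HepG2; 24 h compound exposure; TriZol RNA, RT with oligo(dT), PCR, 6-FAM primer extension, HpaI cut, CE. Bidirectional fit vs DMSO.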

[6] = ATG_Oct_MLP_CIS: Attagene CIS-FACTORIAL HepG2 Assay for human Octamer-Binding Transcription Factor (Oct) (AID 2282993); conditions: HepG2 Attagene cis-factorial Oct reporter, mRNA; actives raise or lower the signal
Method in brief: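 Cells of the HepG2 line express promoter-controlled reporter sequences whose mRNA levels, after 24 h treatment, are measured by RT-PCR and capillary electrophoresis. Increases and decreases are scored relative to DMSO.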

[7] = target: Cellular tumor antigen p53 (Homo sapiens) (UniProt P04637); assay: ATG_p53_CIS: Attagene CIS-FACTORIAL HepG2 Assay for human p53 Transcription Factor (AID 2282994); conditions: HepG2 p53 cis-element reporter, Attagene mRNA; actives raise or lower the signal
Sequence of Cellular tumor antigen p53 (Homo sapiens) (P04637 whole entry, looked up): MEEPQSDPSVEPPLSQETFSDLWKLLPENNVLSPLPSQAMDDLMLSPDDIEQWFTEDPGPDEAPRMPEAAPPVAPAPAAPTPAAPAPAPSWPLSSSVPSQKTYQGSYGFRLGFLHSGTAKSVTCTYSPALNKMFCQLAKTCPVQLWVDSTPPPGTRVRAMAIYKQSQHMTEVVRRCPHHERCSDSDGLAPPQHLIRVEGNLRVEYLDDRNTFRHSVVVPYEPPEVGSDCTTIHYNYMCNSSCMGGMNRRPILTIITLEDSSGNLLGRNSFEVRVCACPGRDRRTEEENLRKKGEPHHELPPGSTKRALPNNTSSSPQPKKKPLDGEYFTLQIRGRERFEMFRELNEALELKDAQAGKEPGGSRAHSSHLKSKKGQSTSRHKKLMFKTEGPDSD
Method in brief: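 HepG2, transient MRTU transfection (cis promoter elements, endogenous TFs); 24 h dosing; RNA isolation, RT-PCR, 6-FAM primer extension, HpaI digest, CE fluorescence; bidirectional fit vs DMSO.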

[8] = BSK_3C_TissueFactor: BioMAP Diversity Plus: 3C Assay for Tissue Factor Biomarker Activity (AID 2282997); conditions: BioMAP 3C HUVEC, tissue factor biomarker readout; actives raise or lower the signal
Method in brief: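 Values derive from bidirectional curve fitting against DMSO of Tissue Factor ELISA signals, taken 24 h after dosing primary human umbilical vein endothelial cells.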

[9] = BSK_3C_uPAR: BioMAP Diversity Plus: 3C Assay for Urokinase-type plasminogen activator receptor (uPAR) Biomarker Activity (AID 2282998); conditions: BioMAP 3C HUVEC, uPAR biomarker ELISA; actives raise or lower the signal
Method in brief: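 Endothelial primary cells of human umbilical vein origin received test chemical; 24 h later uPAR was assayed by ELISA. Fitting was bidirectional, DMSO as negative control.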

[10] = BSK_3C_VCAM1: BioMAP Diversity Plus: 3C Assay for Vascular cell adhesion molecule 1 (VCAM1) Biomarker Activity (AID 2282999); conditions: BioMAP 3C HUVEC, VCAM1 ELISA, cytokine-stimulated; actives raise or lower the signal
Method in brief: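 Human umbilical vein endothelial cells were dosed with compound for 24 h, after which cell-surface VCAM-1 was quantified by ELISA. Bidirectional curve fitting used DMSO as negative control and activity baseline.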

[11] = BSK_4H_Eotaxin3: BioMAP Diversity Plus: 4H Assay for Eotaxin 3 Biomarker Activity (AID 2283000); conditions: primary human endothelial cells (HUVEC); actives raise or lower the signal
Method in brief: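 Endothelial primary cells (human umbilical vein) exposed to compound for 24 h. ELISA detection of Eotaxin-3.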

[12] = target: human Peroxisome Proliferator-activated Receptor alpha (PPARa), PPARA (gene 5465) (UniProt Q07869); assay: ATG_PPARa_TRANS: Attagene TRANS-FACTORIAL HepG2 Assay for human Peroxisome Proliferator-activated Receptor alpha (PPARa) (AID 2283001; active = hit-call score of the fitted dose curve at least 0.9, where 1 is the maximum;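 as to AC50: potency for gain of reporter signal over DMSO so agonist or activator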)
Sequence of human Peroxisome Proliferator-activated Receptor alpha (PPARa), PPARA (gene 5465) (Q07869 whole entry, looked up, the tested form may be a part): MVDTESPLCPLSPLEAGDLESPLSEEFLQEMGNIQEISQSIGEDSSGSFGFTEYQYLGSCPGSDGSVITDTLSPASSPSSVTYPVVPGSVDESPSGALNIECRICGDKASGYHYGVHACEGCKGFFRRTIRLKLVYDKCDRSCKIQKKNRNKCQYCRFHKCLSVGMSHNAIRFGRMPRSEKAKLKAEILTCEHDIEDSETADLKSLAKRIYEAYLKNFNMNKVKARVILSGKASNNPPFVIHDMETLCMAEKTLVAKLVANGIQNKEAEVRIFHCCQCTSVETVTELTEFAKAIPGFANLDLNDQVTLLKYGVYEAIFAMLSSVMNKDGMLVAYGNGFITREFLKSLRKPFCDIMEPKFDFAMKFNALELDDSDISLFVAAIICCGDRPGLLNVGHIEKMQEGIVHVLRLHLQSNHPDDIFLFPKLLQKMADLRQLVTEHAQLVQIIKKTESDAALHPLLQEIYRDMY
Method in brief: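 HepG2 cells transiently transfected with multiplexed GAL4-UAS reporter units and chimeric NR-Gal4 constructs were dosed for 24 h. Reporter mRNA was measured by RT-PCR with fluorescent labelling and capillary electrophoresis; gain of signal fitted against DMSO.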

[13] = read-out: Intercellular Adhesion Molecule 1 (ICAM1), ICAM1 (gene 3383); assay: BSK_3C_ICAM1: BioMAP Diversity Plus: 3C Assay for Intercellular Adhesion Molecule 1 (ICAM1) Biomarker Activity (AID 2283003); conditions: primary human endothelial cells (HUVEC); actives raise or lower the signal
Method in brief: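 Human vascular endothelial primary cells, 3C conditions, 24 h treatment. ICAM-1 by ELISA.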

[14] = target: human Retinoic Acid Receptor beta (RARb), RARB (gene 5915) (UniProt P10826); assay: ATG_RARb_TRANS: Attagene TRANS-FACTORIAL HepG2 Assay for human Retinoic Acid Receptor beta (AID 2283004; active = hit-call score of the fitted dose curve at least 0.9, where 1 is the maximum)
Sequence of human Retinoic Acid Receptor beta (RARb), RARB (gene 5915) (P10826 whole entry, looked up, the tested form may be a part): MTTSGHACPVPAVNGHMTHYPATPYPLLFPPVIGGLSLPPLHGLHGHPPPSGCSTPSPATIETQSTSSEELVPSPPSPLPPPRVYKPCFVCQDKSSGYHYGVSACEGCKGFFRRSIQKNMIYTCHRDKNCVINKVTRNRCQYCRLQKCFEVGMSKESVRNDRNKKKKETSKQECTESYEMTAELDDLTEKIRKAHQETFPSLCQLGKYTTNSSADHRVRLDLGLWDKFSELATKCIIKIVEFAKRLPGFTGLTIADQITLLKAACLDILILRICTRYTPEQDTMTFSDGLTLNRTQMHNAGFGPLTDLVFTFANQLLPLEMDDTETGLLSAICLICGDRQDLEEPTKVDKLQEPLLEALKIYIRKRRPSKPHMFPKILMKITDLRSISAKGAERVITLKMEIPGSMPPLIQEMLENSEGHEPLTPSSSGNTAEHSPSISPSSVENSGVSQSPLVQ
Method in brief: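 HepG2, transient MRTU transfection, NR–Gal4 chimera, 24 h treatment; RT-PCR plus CE fluorescence detection of reporter mRNA; gain of signal vs DMSO.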

[15] = BSK_3C_Proliferation: Cell Proliferation Assessment in the BioMAP Diversity Plus: 3C Assay (AID 2283006); conditions: primary human endothelial cells (HUVEC);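 as to AC50: potency may reflect either rise or fall in cell number versus DMSO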
Method in brief: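 Proliferation of human vascular endothelial primary cells after 48 h dosing, quantified as SRB-stained protein at 560 nm relative to DMSO.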

[16] = target: Peroxisome proliferator-activated receptor gamma (Homo sapiens) (UniProt P37231); assay: ATG_PPARg_TRANS: Attagene TRANS-FACTORIAL HepG2 Assay for human Peroxisome Proliferator-activated Receptor-gamma (PPARg) (AID 2283007; active = hit-call score of the fitted dose curve at least 0.9, where 1 is the maximum)
Sequence of Peroxisome proliferator-activated receptor gamma (Homo sapiens) (P37231 whole entry, looked up): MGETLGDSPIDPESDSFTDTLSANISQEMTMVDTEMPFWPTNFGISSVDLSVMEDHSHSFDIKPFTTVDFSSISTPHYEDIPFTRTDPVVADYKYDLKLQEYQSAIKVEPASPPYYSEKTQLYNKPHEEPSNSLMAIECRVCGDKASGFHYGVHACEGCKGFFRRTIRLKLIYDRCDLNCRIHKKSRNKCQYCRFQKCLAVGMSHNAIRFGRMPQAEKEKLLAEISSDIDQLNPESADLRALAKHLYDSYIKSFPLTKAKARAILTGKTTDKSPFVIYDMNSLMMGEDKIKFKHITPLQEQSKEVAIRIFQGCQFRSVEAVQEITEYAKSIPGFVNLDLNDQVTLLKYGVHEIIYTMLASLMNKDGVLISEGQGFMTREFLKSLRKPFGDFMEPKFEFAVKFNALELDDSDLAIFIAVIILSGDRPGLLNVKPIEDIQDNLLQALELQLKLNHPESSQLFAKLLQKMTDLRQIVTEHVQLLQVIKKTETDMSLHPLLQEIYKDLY
Method in brief: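 Twenty-four hours after chemical dosing of transiently transfected HepG2 cells, isolated RNA was converted to cDNA, reporter sequences amplified and 6-FAM-labelled, then HpaI-digested and analysed by capillary electrophoresis. Signal increase against DMSO was fitted.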

[17] = target: Nuclear receptor subfamily 1 group I member 2 (Homo sapiens) (UniProt O75469); assay: ATG_PXR_TRANS: Attagene TRANS-FACTORIAL HepG2 Assay for human Pregnane X Receptor (PXR) (AID 2283008; active = hit-call score of the fitted dose curve at least 0.9, where 1 is the maximum)
Sequence of Nuclear receptor subfamily 1 group I member 2 (Homo sapiens) (O75469 whole entry, looked up, the tested form may be a part): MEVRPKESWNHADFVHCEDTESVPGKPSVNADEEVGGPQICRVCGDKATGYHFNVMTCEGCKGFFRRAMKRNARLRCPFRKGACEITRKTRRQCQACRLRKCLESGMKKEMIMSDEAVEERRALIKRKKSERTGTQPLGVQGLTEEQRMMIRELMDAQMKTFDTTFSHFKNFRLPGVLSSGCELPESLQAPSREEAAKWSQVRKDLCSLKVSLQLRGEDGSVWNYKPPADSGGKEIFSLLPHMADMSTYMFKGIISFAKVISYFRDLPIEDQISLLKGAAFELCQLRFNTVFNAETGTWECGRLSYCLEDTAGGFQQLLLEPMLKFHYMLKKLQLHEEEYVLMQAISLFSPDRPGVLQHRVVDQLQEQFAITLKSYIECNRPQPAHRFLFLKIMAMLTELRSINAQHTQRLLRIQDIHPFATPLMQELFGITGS
Method in brief: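 Read-out is fluorescence of labelled reporter cDNA fragments separated by capillary electrophoresis after RT-PCR and HpaI digestion. Source: HepG2 cells carrying PXR-GAL4/UAS reporter constructs, treated 24 h; activity fitted upward relative to DMSO.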

[18] = target: human Peroxisome Proliferator-activated Receptor delta (PPARd), PPARD (gene 5467) (UniProt Q03181); assay: ATG_PPARd_TRANS: Attagene TRANS-FACTORIAL HepG2 Assay for human Peroxisome Proliferator-activated Receptor delta (PPARd) (AID 2283002; active = hit-call score of the fitted dose curve at least 0.9, where 1 is the maximum)
Sequence of human Peroxisome Proliferator-activated Receptor delta (PPARd), PPARD (gene 5467) (Q03181 whole entry, looked up, the tested form may be a part): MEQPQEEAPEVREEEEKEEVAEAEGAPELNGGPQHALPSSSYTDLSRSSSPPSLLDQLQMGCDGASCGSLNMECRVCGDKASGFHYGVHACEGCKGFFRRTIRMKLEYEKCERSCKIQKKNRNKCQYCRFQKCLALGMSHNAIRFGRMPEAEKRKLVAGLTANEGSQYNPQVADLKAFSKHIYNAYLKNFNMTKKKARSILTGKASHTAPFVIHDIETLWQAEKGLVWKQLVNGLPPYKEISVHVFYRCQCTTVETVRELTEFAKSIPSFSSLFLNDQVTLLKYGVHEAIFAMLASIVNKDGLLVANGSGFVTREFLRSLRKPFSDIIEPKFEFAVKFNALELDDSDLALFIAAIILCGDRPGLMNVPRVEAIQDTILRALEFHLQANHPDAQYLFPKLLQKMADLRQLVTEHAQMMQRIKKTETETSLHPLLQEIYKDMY
Method in brief: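 Multiplexed trans-activation format: HepG2 liver cells expressing exogenous NR-Gal4 chimeras and GAL4-UAS reporters were exposed for 24 h. Reporter mRNA was detected by RT-PCR with capillary electrophoresis fluorescence; activity fitted as gain of signal relative to DMSO.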

[19] = target: human Retinoic Acid Receptor gamma (RARg), RARG (gene 5916) (UniProt P13631); assay: ATG_RARg_TRANS: Attagene TRANS-FACTORIAL HepG2 Assay for human Retinoic Acid Receptor gamma (RARg) (AID 2283009; active = hit-call score of the fitted dose curve at least 0.9, where 1 is the maximum)
Sequence of human Retinoic Acid Receptor gamma (RARg), RARG (gene 5916) (P13631 whole entry, looked up, the tested form may be a part): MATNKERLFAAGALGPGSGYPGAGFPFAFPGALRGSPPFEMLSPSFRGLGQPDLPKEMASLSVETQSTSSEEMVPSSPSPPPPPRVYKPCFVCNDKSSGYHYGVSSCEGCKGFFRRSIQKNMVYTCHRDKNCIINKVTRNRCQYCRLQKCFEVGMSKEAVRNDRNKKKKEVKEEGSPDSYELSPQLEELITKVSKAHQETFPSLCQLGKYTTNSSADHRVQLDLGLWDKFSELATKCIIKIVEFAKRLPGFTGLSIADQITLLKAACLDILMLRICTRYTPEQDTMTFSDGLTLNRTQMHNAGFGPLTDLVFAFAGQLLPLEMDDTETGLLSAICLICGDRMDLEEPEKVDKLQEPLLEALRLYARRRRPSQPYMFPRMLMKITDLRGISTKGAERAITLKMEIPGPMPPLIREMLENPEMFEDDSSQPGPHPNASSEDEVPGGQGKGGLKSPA
Method in brief: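 HepG2, RARg-GAL4 TRANS system, 24 h exposure; reporter mRNA by RT-PCR + CE fluorescence; increase over DMSO.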

[20] = target: Retinoic acid receptor alpha (Homo sapiens) (UniProt P10276); assay: ATG_RARa_TRANS: Attagene TRANS-FACTORIAL HepG2 Assay for human Retinoic Acid Receptor alpha (RARa) (AID 2283005; active = hit-call score of the fitted dose curve at least 0.9, where 1 is the maximum)
Sequence of Retinoic acid receptor alpha (Homo sapiens) (P10276 whole entry, looked up, the tested form may be a part): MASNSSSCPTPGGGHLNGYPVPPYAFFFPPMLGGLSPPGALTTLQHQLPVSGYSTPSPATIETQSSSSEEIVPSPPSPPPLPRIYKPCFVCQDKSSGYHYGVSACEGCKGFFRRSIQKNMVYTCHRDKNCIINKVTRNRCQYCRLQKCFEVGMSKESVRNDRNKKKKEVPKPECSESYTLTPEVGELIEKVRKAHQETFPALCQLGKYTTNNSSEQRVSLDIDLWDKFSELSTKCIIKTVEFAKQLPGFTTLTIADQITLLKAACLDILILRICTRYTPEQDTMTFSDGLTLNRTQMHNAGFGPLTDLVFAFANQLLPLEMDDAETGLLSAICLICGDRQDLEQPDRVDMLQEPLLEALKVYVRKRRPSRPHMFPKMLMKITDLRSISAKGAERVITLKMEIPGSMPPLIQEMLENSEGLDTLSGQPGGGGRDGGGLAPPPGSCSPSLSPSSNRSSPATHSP
Method in brief: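 HepG2 cells transiently transfected with multiple reporter units expressing chimeric RARα-GAL4 fusion, with GAL4-UAS-driven reporters. After 24 h compound exposure, reporter mRNA induction quantified by RT-PCR and capillary electrophoresis with fluorescent labeling; gain-of-signal fitted relative to DMSO control.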

Measured: AC50

CCCC(=O)OCC(COC(=O)CCC)OC(=O)CCC
inactive: [1] | [2] | [3] | [5] | [6]
active: [4] 44.7 µM | [7] 89.1 µM

O=S(=O)(OCC(F)(F)F)C(F)(F)C(F)(F)C(F)(F)C(F)(F)F
active: [4] 62.7 µM | [5] 45.6 µM | [7] 89.1 µM | [9] 38.5 µM | [16] 107 µM
inactive: [1] | [2] | [3] | [6] | [8] | [9] | [10] | [11] | [12] | [13] | [14] | [15] | [17]

Cc1cc(C)c(O)c(C(C)(C)C)c1
active: [5] 52.2 µM | [8] 26.9 µM | [9] 29.2 µM | [10] 31.6 µM | [11] 30.4 µM | [13] 30.4 µM | [15] 20 µM | [17] 16.2 µM
not listed: [14] | [19] | [20]
inactive: all other assays above

OCC(F)(F)C(F)(F)C(F)(F)C(F)(F)C(F)(F)C(F)(F)CO
active: [15] 15.6 µM
inactive: [1] | [2] | [3] | [4] | [5] | [6] | [7] | [8] | [9] | [10] | [11] | [12] | [13] | [15] | [16] | [17]

OCCCCC(F)(F)C(F)(F)C(F)(F)C(F)(F)F
not listed: [14] | [17] | [20]
inactive: all other assays above

NCC(F)(F)C(F)(F)C(F)(F)C(F)(F)C(F)(F)C(F)(F)C(F)(F)C(F)(F)F
not listed: [18]
inactive: all other assays above

CN(C(=O)C(F)(F)C(F)(F)C(F)(F)F)[Si](C)(C)C
not listed: [14] | [19]
inactive: all other assays above

OCC(F)(F)C(F)(F)C(F)(F)C(F)(F)C(F)(F)C(F)(F)C(F)(F)C(F)(F)CO
inactive: [1] | [2] | [3] | [4] | [5] | [6] | [7] | [8] | [9] | [10] | [11] | [18] | [13] | [16]
active: [9] 7.66 µM | [11] 38 µM | [15] 30 µM and 44.6 µM | [17] 14.4 µM

C=C(C)C(=O)OCC(F)(F)C(F)(F)C(F)(F)C(F)F
not listed: [14] | [19]
inactive: all other assays above

O=C(O)C(F)(F)OC(F)(F)C(F)(F)OC(F)(F)C(F)(F)OC(F)(F)F
active: [5] 37.8 µM | [12] 15.4 µM | [16] 17.9 µM
not listed: [14] | [20]
inactive: all other assays above

Oc1ccc2c(c1)CCC2
not listed: [8] | [9] | [10] | [11] | [13] | [15]
inactive: all other assays above

O=C=Nc1cccc2c(N=C=O)cccc12
active: [17] 0.628 µM
not listed: [12] | [18] | [19] | [20]
inactive: all other assays above

FC(F)(F)C(F)(F)C(F)(F)CC1CO1 (stereo not given)
not listed: [14] | [18] | [19] | [20]
inactive: all other assays above

O=C(F)C1(F)C(F)(F)C(F)(F)C(F)(F)C(F)(F)C1(F)F
not listed: [12] | [17] | [19]
inactive: all other assays above
